Experimental data published in PubChem BioAssay AID2528 (National Center for Advancing Translational Sciences (NCATS), 2010).
Several values for one entry are separate records, joined by “and”; a condition that tells them apart may be missing. Equal entries are not always repeated. The whole screen tested about 350,000 compounds, of which about 700 (0.2%) were called active. This is one part of a sample in which actives are shown more often than they occur. A number with no mark means an inactive call. Calls follow the shape of the dose curve; as a rule, active = well fitted inhibition curve with a large enough effect; inconclusive = small, poorly fitted or top-dose-only effect; inactive = flat fitted curve, though single readings scatter.

The compounds below were run against RecQ-like DNA helicase BLM (Homo sapiens) (UniProt P54132) (assay: qHTS Assay for Inhibitors of Bloom's syndrome helicase (BLM)). Settings: recombinant BLM DNA unwinding, fluorescence dequenching; series mostly up to 56.1 µM; activity change, negative = inhibition: at the top concentration.
Text: Survival of cells and the faithful propagation of the genome depend on elaborate mechanisms of detecting and repairing DNA damage. Treatment of advanced cancer relies on radiation therapy or chemotherapy, which kill cancer cells by causing extensive DNA damage. It is often found, that cancer cells develop resistance to therapy through enhanced activity of DNA repair functions; this has led to an increased interest in developing drugs that interfere with DNA repair, which could sensitize cancer cells to conventional therapy.
This validation qHTS assay pertains to human BLM, which is important in resolving abnormal DNA structures formed during replication or homologous recombination. Shutting down the expression of BLM leads to chromosomal instability and higher radiation sensitivity in cultured cells.
The validation assay was a fluorescence quenching based kinetic qHTS for BLM Helicase DNA unwinding. The activity was measured as ATP-dependent separation of a 20-bp DNA duplex extended by 30-nt single-stranded tails (forked duplex). The forked DNA substrate was tagged with rhodamine fluorophore (carboxytetramethyl rhodamine, TAMRA) and BHQ-2 (Black Hole Quencher 2) dark quencher. Strand separation results in an increase in the fluorescence of TAMRA (excitation 525 nm, emission 598 nm). This substrate construct operates in a red-shifted region where very few compound library members have been noted to fluoresce (PubChem AIDs 593 and 594). An additional feature of the assay is the inclusion of 2.5 ug/ml poly (dIdC), to reduce interference by compounds such as DNA intercalators, a major source of false inhibitors.
Ian Hickson, University of Oxford
Opher Gileadi, Structural Genomics Consortium, University of Oxford
Screening Center PI: Austin, C.P.
Screening Center: NIH Chemical Genomics Center [NCGC]
Three uL of reaction buffer (25 mM Tris-HCl (pH 8.0), 5 mM NaCl, 2 mM MgCl2, 1mM DTT, 0.01% Tween- 20, and 2.5 ug/ml poly(dI-dC), including enzyme (50 nM BLM), were dispensed into a 1536-well Greiner black assay plate via solenoid-valve based nanoliter dispensers. Compounds (23 nl each in columns 5-48) and control (23 nl each in column 2 as dose-response) were transferred via a Kalypsys pintool equipped with a 1536-pin array. The plates were incubated for 15 min at room temperature, and then 1 ul of substrates (200 nM DNA and 2 mM ATP, final concentrations) was added to start the reaction. The plate was transferred into a ViewLux high-throughput CCD imager where the reaction progress was measured in a discontinuous kinetic mode (two reads spaced 2 hours apart, with intermediate room temperature incubation of the covered assay plate) by using standard red-fluorescence optics (excitation filter 525 nm, emission filter 598 nm). Enzyme-free and vehicle (DMSO) controls were included for signal normalization.
Also: nearly all actives have a fitted effect of over 35% in size.
Potency is read from the fitted curve at half-maximal effect.

Chain of RecQ-like DNA helicase BLM (Homo sapiens) (P54132 whole entry, looked up): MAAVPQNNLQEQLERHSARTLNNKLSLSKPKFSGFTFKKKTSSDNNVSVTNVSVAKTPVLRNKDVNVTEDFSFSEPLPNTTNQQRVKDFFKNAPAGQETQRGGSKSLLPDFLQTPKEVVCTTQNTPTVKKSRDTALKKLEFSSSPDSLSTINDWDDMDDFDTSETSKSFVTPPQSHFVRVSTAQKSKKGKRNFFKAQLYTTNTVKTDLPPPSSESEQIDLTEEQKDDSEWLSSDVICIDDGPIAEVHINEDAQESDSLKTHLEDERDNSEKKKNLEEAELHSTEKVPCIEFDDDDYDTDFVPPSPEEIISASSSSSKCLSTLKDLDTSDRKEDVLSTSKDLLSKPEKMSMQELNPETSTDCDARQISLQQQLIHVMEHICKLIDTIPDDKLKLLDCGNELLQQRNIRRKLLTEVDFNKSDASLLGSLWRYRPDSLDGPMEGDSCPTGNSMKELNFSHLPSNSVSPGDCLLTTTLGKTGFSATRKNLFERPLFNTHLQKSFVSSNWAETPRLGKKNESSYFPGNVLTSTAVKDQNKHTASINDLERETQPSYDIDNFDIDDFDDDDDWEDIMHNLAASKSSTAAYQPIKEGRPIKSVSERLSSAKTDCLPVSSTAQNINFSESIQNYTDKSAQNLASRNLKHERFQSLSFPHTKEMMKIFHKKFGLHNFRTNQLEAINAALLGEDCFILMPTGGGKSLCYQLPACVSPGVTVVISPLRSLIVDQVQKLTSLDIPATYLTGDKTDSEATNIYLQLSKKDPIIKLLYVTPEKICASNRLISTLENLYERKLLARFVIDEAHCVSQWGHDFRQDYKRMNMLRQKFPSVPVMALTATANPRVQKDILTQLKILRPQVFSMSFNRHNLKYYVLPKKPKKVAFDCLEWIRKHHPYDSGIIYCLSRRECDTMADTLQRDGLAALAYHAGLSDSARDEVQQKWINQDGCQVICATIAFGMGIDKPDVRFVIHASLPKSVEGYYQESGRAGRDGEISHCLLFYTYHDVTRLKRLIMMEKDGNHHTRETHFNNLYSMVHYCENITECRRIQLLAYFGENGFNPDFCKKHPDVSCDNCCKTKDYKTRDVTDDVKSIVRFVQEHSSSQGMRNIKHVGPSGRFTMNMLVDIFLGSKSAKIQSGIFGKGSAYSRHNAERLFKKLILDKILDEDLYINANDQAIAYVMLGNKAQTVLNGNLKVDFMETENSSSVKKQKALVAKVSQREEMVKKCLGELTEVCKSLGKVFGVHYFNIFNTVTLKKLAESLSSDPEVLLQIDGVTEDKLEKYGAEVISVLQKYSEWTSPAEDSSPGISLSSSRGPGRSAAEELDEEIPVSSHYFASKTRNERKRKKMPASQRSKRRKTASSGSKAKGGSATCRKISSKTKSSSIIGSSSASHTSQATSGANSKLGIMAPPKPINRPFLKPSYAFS

| SMILES | activity change, negative = inhibition | Potency |
| --- | --- | --- |
| Cc1ccc(NC(=O)CSc2nc(CSc3ccc(C)cc3)cc(=O)[nH]2)cc1 | -5.28% | – |
| Oc1ccc(Cl)c2c1CCC2 | -5.49% | – |
| N#Cc1c(N2CCCCC2)nc(N)c2c(N)nc(SCC(=O)O)cc12 | – | 28.2 µM (active) |
| O=C(c1cnccn1)N1CCC2(CCCN(Cc3ccccc3)C2)CC1 | 4.7% | – |
| COC(=O)c1ccc(C(NC(=O)OCc2ccccc2)/C(C)=C/[C@@H](C)C(=O)NCc2cc(C)on2)cc1 (some centres not stated) | -7.71% | – |
| CCc1ccc(NC(=O)c2cnc3c(-c4ccccc4)c(C)nn3c2C)cc1 | -1.21% | – |
| CCCS(=O)(=O)c1ncc(Cl)c(C(=O)Nc2scc(-c3ccccc3)c2C(=O)OCC)n1 | 0.746% | – |
| C[C@H]1CC[C@H](C(=O)O)N[C@@H]1c1ccc(C#Cc2ccccc2)cc1 | 6.21% [at 12.4 µM] | – |
| Cc1cc(N(C)C)nc(Cl)n1 | 2.61% | – |
| CCCNC(=O)c1c(N)n(-c2ccc(S(N)(=O)=O)cc2)c2nc3ccccc3nc12 | – | 20 µM (active) |
| O=C(N/N=C/C=C/c1ccco1)c1cccs1 | – | 22.4 µM (active) |
| C#CCC(C(=O)OC)(C(=O)OC)C(C[N+](=O)[O-])c1ccccc1 (configuration not stated) | 0.0811% [at 12.4 µM] | – |
| COc1ccc(NC(=O)CSc2nc(N)c(-c3ccccc3)c(=O)[nH]2)cc1 | -0.862% | – |
| Cc1c(CCNC(=O)c2ccc(C(F)(F)F)cc2)sc2nc(-c3ccc(F)cc3)nn12 | 1.17% | – |
| COc1cc(OC)c(NC(=O)c2nc(-c3ccncc3)no2)cc1Cl | 1.3% | – |
| Cc1ccc(-c2nn(-c3ccccc3)cc2/C=C2\SC(=S)N(CCCCCC(=O)O)C2=O)o1 | – | 28.2 µM (active) |
| Oc1ccc(N=Cc2c(O)ccc3ccccc23)cc1 | – | 31.6 µM (active) |
| CCC(C)[C@@H](N)C(=O)O (some centres not stated) | – | inactive |
| O=C(CSc1nccn1Cc1ccc(Cl)cc1)NCc1ccccc1 | -3.71% | – |
| COc1ccc(S(=O)(=O)NCC(c2ccc(N(C)C)cc2)N2CCc3ccccc32)cc1OC (configuration not stated) | -10.6% | – |
| CC(=O)OCC1OC(C#CCCCc2ccccc2)C=CC1OC(C)=O (configuration not stated) | -2.87% [at 12.4 µM] and 2.33% [at 12.4 µM] | – |
| O=C(NCc1cccs1)c1cc(-c2ccccn2)nc2ccc(Br)cc12 | -5.47% | – |
| COc1cccc(-c2cc(NCCc3c[nH]c4ccc(OC)cc34)ncn2)c1 | -17% | – |
| COC(=O)C(C(=O)OC)[C@@H]1CCCC(=O)C1 | -7.4% [at 12.4 µM] | – |

| SMILES | activity change, negative = inhibition | Potency |
| --- | --- | --- |
| O=C1/C(=C\c2ccccc2Cl)SC(=S)N1CCC(=O)N1CCCc2ccccc21 | 2.18% | – |
| Cc1ccc(-c2cc(C(F)(F)F)c(C#N)c(SCC(=O)Nc3ccccc3)n2)cc1 | -0.785% | – |
| CC(C)CN1CCc2nc(-c3ccccc3)c3c(c2C1)COC(C)C3 (configuration not stated) | -4.43% [at 12.4 µM] | – |
| N[C@@H](C(=O)O)c1ccc(P(=O)(O)O)cc1 | 1.25% | – |
| Clc1ccc(C(Cn2ccnc2)OCc2ccsc2Cl)c(Cl)c1 (configuration not stated) | -8.4% | – |
| O=C(c1ccco1)N1CCC[C@@]2(CCN(c3ccccc3)C2)C1 | -1.82% | – |
| CCC(C)NC(=O)c1c(N)n(/N=C/c2cccs2)c2nc3ccccc3nc12 (configuration not stated) | -1.08% | – |
| CC1(C)N=C(SCc2ccccc2Cl)c2ccccc2N1 | -0.452% | – |
| COc1ccc(-c2nc(-c3ccccc3)oc2Nc2ccc3ccccc3c2)cc1 | 3.96% | – |
| O=C(NC1CC(=O)N(c2ccc(F)cc2)C1)c1ccc(S(=O)(=O)N2CCCC2)cc1 (configuration not stated) | 0.711% | – |
| COc1ccccc1CNc1ncnc2ccc(-c3c(C)noc3C)cc12 | 1.02% | – |
| Cc1c(S(=O)(=O)O)oc2c1C(=O)C(=O)c1c-2ccc2c1CCCC2(C)C | – | 31.6 µM (active) |
| O=C(O)C[C@@H]1NC(=O)[C@H](Cc2ccccc2)NC1=O | 0.405% | – |
| C=C/C1=C/Cc2ccccc2[C@H](C[N+](=O)[O-])C(C(=O)OC)(C(=O)OC)C1 | 1.77% | – |
| Clc1ccccc1CSc1nnc(-c2ccco2)c(-c2ccco2)n1 | – | 14.1 µM (active) |
| FC(F)(F)c1ccccc1-c1nc(-n2ccnc2)c2ccccc2n1 | -3.83% | – |
| CC/C=C\C/C=C\C/C=C\C/C=C\C/C=C\C/C=C\CCC(=O)NC(C)C(=O)O (configuration not stated) | 3.92% | – |
| Cc1nc([N+](=O)[O-])cn1CC(=O)Nc1ccc2c(c1)OCO2 | -1.2% | – |
| CC/C=C\C/C=C\C/C=C\C/C=C\C/C=C\C/C=C\CCC(=O)NCCc1ccc(O)c(O)c1 | -0.801% | – |
| COC(=O)[C@@]1(Cc2ccc(OC)cc2)[C@H]2c3cc(C(=O)N4CCCC4)n(Cc4ccc(C(F)(F)F)nc4)c3C[C@H]2CN1C(=O)c1ccccc1 | -17.2% | – |
| COC(C)C(C(=O)OCC1=CCN2CC[C@H](O)[C@@H]12)C(C)C (some centres not stated) | 3% | – |
| C=CC1=C2C=C(C3CC3)N(C(CO)CO)C=C2C(=O)C(C)(OC(=O)c2ccco2)C1=O (configuration not stated) | -12.4% [at 12.4 µM] | – |
| CCOC(=O)c1c(N)n(-c2cccc(C)c2C)c2nc3ccccc3nc12 | -6.93% | – |
